High-throughput results: PubChem, Broad Institute
miR122 inh = raises miR-122 sensor activity in Huh7 cells; AID 623901; 340,000 tested, 0.14% active; activation, % at 12.5 µM; Huh7 psiCHECK-miR122 Renilla luciferase sensor, 48 h;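 active = mean activation of 30% or more, with every replicate also reaching 30%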;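 note: higher luciferase signal means stronger suppression of miR-122 activity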
Of the large screens only hits and unclear results are named; the others gave an inactive call. This excerpt belongs to a sample that is enriched for hits.

COc1cccc(-c2cnc3c(c2)C(=O)N([C@H](C)CO)C[C@H](C)[C@H](CN(C)CC2CCOCC2)O3)c1	none
COc1ccccc1C#Cc1ccc2c(c1)O[C@@H](CN(C)Cc1cncnc1)[C@@H](C)CN([C@@H](C)CO)S2(=O)=O	none
COc1ccc(C(=O)N2C[C@@H]3[C@H](c4ccccc42)[C@H](CO)N3Cc2ccccc2Cl)cc1	none
C[C@@H]1CN([C@H](C)CO)S(=O)(=O)c2ccc(C#Cc3ccncc3)cc2O[C@@H]1CN(C)C(=O)Nc1ccc2c(c1)OCO2	miR122 inh 49
CCC(=O)N(C)C[C@H]1Oc2ncc(C#Cc3ccccc3OC)cc2C(=O)N([C@@H](C)CO)C[C@@H]1C	none
C[C@@H]1CN([C@H](C)CO)C(=O)c2cc(/C=C/c3ccccc3)cnc2O[C@H]1CN(C)C(=O)Cc1ccccn1	none
CN(C)C(=O)c1ccc(-c2ccc([C@H]3[C@@H](CO)N4CCCCN(C(=O)C5CCCC5)C[C@@H]34)cc2)cc1	miR122 inh 30.2
C[C@H](CO)N1C[C@H](C)[C@H](CN(C)C(=O)Nc2ccc(F)cc2)Oc2cc(C#CC3(O)CCCC3)ccc2S1(=O)=O	none
C[C@H]1CN([C@@H](C)CO)C(=O)c2cc(-c3ccc(F)cc3)cnc2O[C@H]1CN(C)Cc1cccnc1	none
C[C@@H]1CN([C@@H](C)CO)S(=O)(=O)c2ccc(C#Cc3ccccn3)cc2O[C@H]1CN(C)Cc1ccc(F)cc1	none
CCCNC(=O)N(C)C[C@@H]1Oc2ncc(/C=C/c3ccccc3)cc2C(=O)N([C@@H](C)CO)C[C@@H]1C	none
COCC#Cc1cnc2c(c1)C(=O)N([C@@H](C)CO)C[C@H](C)[C@H](CN(C)Cc1ccccc1)O2	none
O=S(=O)(Nc1ccc2ccccc2c1)c1ccccc1	none
C[C@H](O)C#Cc1ccc2c(c1)O[C@H](CN(C)Cc1ccc(-c3ccccc3)cc1)[C@@H](C)CN([C@H](C)CO)S2(=O)=O	miR122 inh 49
COc1ccc(-c2cnc3c(c2)C(=O)N([C@@H](C)CO)C[C@@H](C)[C@H](CN(C)Cc2ccccn2)O3)cc1	none
C[C@H](CO)N1C[C@H](C)[C@@H](CN(C)CC2CCOCC2)Oc2cc(Br)ccc2S1(=O)=O	none
CCC(=O)N(C)C[C@@H]1Oc2ncc(C#C[C@H](C)O)cc2C(=O)N([C@@H](C)CO)C[C@H]1C	none
C[C@@H]1CN([C@H](C)CO)C(=O)c2cc(C#CC3(O)CCCC3)cnc2O[C@H]1CN(C)C(=O)CN(C)C	none
C[C@@H]1CN([C@H](C)CO)S(=O)(=O)c2ccc(Br)cc2O[C@H]1CN(C)C(=O)CC1CC1	none
COc1ccccc1C#Cc1ccc2c(c1)O[C@H](CN(C)Cc1cccnc1)[C@@H](C)CN([C@@H](C)CO)S2(=O)=O	miR122 inh 40
COc1ccccc1-c1cnc2c(c1)C(=O)N([C@@H](C)CO)C[C@@H](C)[C@H](CN(C)C(=O)c1ccccc1)O2	none
CCc1nnc(SCC(=O)Nc2ccc(N3CCOCC3)cc2)o1	miR122 inh 32
C[C@H](CO)N1C[C@H](C)[C@@H](CN(C)S(C)(=O)=O)Oc2cc(C#Cc3ccccc3)ccc2S1(=O)=O	none
COc1ccccc1-c1cnc2c(c1)C(=O)N([C@@H](C)CO)C[C@H](C)[C@@H](CN(C)CC1CCCC1)O2	none
O=C(Nc1ccccc1F)N1CCCCN2[C@@H](CO)[C@@H](c3ccc(C#Cc4ccccc4)cc3)[C@@H]2C1	miR122 inh 37.4
Clc1ccc(CSc2nnc(-c3ccncc3)o2)c(Cl)c1	miR122 inh 33
C[C@H](CO)N1C[C@H](C)[C@H](CN(C)C(=O)Nc2ccc3c(c2)OCO3)Oc2cc(C#Cc3ccccc3)ccc2S1(=O)=O	none
C[C@@H]1CN([C@@H](C)CO)C(=O)c2cc(C#Cc3ccccn3)cnc2O[C@@H]1CN(C)C(=O)CCN1CCCCC1	none
Cc1ccc(S(=O)(=O)N(C)C[C@@H]2Oc3cc(-c4cccc(F)c4)ccc3S(=O)(=O)N([C@@H](C)CO)C[C@@H]2C)cc1	none
COc1cccc(-c2cnc3c(c2)C(=O)N([C@H](C)CO)C[C@H](C)[C@H](CN(C)S(=O)(=O)c2ccc(F)cc2)O3)c1	none
C[C@H](CO)N1C[C@H](C)[C@H](CN(C)C(=O)c2cccnc2)Oc2ncc(/C=C/c3ccccc3)cc2C1=O	none
CCC(=O)N1C[C@@H](C)[C@H](OC)CN(C)C(=O)c2ccc(NS(C)(=O)=O)cc2OC[C@H]1C	none
CCc1ccc(NC(=O)CN2CCc3ccccc3C2)cc1	none
Cc1ccccc1NCN1C(=O)C2C3C=CC(C3)C2C1=O (stereo unspecified)	miR122 inh 34
C[C@H](O)C#Cc1ccc2c(c1)O[C@H](CN(C)C(=O)c1ccncc1)[C@H](C)CN([C@@H](C)CO)S2(=O)=O	none
C[C@@H]1CN([C@@H](C)CO)C(=O)c2cc(-c3cncnc3)cnc2O[C@H]1CN(C)CC1CCOCC1	none
C[C@@H]1CN([C@@H](C)CO)C(=O)c2cc(C#Cc3ccc(F)cc3)cnc2O[C@@H]1CN(C)C(=O)c1ccccc1F	none
CCN1CCN(Cc2ccc(NC(=O)c3cc(NC(=O)c4cc5cccc(OC)c5o4)cc(OC)c3)cc2C(F)(F)F)CC1	miR122 inh 31
C[C@H]1CN([C@@H](C)CO)C(=O)c2cc(Br)cnc2O[C@@H]1CN(C)C(=O)Nc1ccc(C(F)(F)F)cc1	none
COc1cccc(C#Cc2ccc3c(c2)O[C@@H](CN(C)C(=O)c2ccccn2)[C@@H](C)CN([C@@H](C)CO)S3(=O)=O)c1	none
Cc1cc(C(=O)Nc2cccc3c2O[C@@H](CN(C)CC2CCCCC2)[C@@H](C)CN([C@H](C)CO)C3=O)n(C)n1	none
Cc1ccccc1-c1ccc2c(c1)O[C@@H](CN(C)C(=O)Nc1ccccc1)[C@@H](C)CN([C@H](C)CO)S2(=O)=O	none
COCC(=O)Nc1ccc2c(c1)OC[C@@H](C)NC[C@@H](C)[C@@H](OC)CN(C)C2=O	none
Cc1nn(C)cc1NC(=O)C[C@H]1CC[C@@H]2[C@H](COc3ccc(NC(=O)Nc4cccc(Cl)c4)cc3C(=O)N2C)O1	miR122 inh 69
CC(C)CC#Cc1cnc2c(c1)C(=O)N([C@@H](C)CO)C[C@@H](C)[C@H](CN(C)C(=O)Nc1cccc(F)c1)O2	none
C[C@@H]1CN([C@@H](C)CO)S(=O)(=O)c2ccc(C#Cc3ccccc3)cc2O[C@@H]1CN(C)C(=O)Nc1ccc2c(c1)OCO2	none
C[C@H]1CN([C@@H](C)CO)C(=O)c2cc(Br)cnc2O[C@H]1CN(C)Cc1ccc2c(c1)OCO2	none
C[C@H]1CN([C@@H](C)CO)C(=O)c2cc(C#Cc3ccccc3F)cnc2O[C@@H]1CN(C)C(=O)C1CCOCC1	none
CC(C)C#Cc1ccc2c(c1)O[C@H](CN(C)C(=O)c1ccncc1)[C@@H](C)CN([C@@H](C)CO)S2(=O)=O	miR122 inh 41
CO[C@H]1CN(C)C(=O)c2cc(NS(=O)(=O)CC(F)(F)F)ccc2OC[C@H](C)N(C)C[C@@H]1C	none
C[C@@H]1CN([C@@H](C)CO)C(=O)c2cc(C#CCC3CCCC3)cnc2O[C@H]1CN(C)C(=O)CC1CC1	none
CCCN(C)C[C@@H]1Oc2cc(C#CCN(C)C)ccc2S(=O)(=O)N([C@H](C)CO)C[C@@H]1C	none
C[C@@H]1CN([C@H](C)CO)C(=O)c2cc(-c3ccc(C(=O)N(C)C)cc3)cnc2O[C@H]1CN(C)C(=O)c1cccnc1	none
C[C@H](CO)N1C[C@H](C)[C@H](CN(C)C(=O)C2CC2)Oc2cc(-c3ccc(C#N)cc3)ccc2S1(=O)=O	none
C[C@@H]1CN([C@H](C)CO)S(=O)(=O)c2ccc(C#CCC3CCCC3)cc2O[C@@H]1CN(C)C(=O)CC1CC1	none
COCC#Cc1ccc2c(c1)O[C@@H](CN(C)C(=O)COC)[C@@H](C)CN([C@@H](C)CO)S2(=O)=O	none
COc1ccc(C#Cc2ccc3c(c2)O[C@@H](CN(C)C(=O)NC2CCCCC2)[C@H](C)CN([C@@H](C)CO)S3(=O)=O)cc1	none
O=C(C1CCCCC1)N1C[C@H]2[C@@H](c3ccccc31)[C@@H](CO)N2C(=O)c1ccccc1	none
